Screens deposited in PubChem by National Center for Advancing Translational Sciences (NCATS).
An excerpt weighted towards active compounds, which were near 2.9% of everything screened.
a7 integrin act: qHTS for Activators of Integrin-Mediated Alleviation for Muscular Dystrophy | AID 624291, 2012 | Potency, µM (series often up to 38.3 µM), without a hit: at the top dose activation, hits mostly activators | hit rate 0.064% among 350,000 | alpha7betagal myoblasts, beta-gal FDG fluorescence, 48 h;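 note: potency is the fitted concentration of half-maximal effect; 100% = response of the positive control SU9516; nearly all actives have a fitted effect of over 60% in size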
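Alpha7betagal+/- myoblasts (passage 13) were plated 16-24 hr, then exposed to compounds (1:260 dilution of DMSO stock) for 48 hours at 37C. After MPER lysis, β-galactosidase reporter activity was read as FDG fluorescence (ex 480/em 540) after 30 minutes.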
IDH1 R132H inh: qHTS for Inhibitors of mutant isocitrate dehydrogenase 1 (IDH1): qHTS. Isocitrate dehydrogenase [NADP] cytoplasmic (Homo sapiens), O75874. IDH1-R132H enzyme, NADPH consumption, diaphorase/resazurin fluorescence. Potency, µM (top dose mostly 76.6 µM), for inactives: at the top dose activity change, negative = inhibition, hits mostly inhibitors. hit rate 0.093% among 390,000. AID 602179, 2012; note: potency is the fitted concentration of half-maximal effect; % is set by controls: 0 for no effect and ±100 for the full control effect; nearly all actives have a fitted effect of over 65% in size
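IDH1-R132H (0.5 ug/mL) preincubated 30 min with compound, then NADPH (0.016 mM) and alpha-KG (2 mM) added; 80 min at RT, pH 7.5. Remaining NADPH coupled via diaphorase/resazurin to fluorescence (540/590 nm); concentration-response curves normalized to no-enzyme control.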
DRD3 antagonist: qHTS of D3 Dopamine Receptor Antagonist: qHTS | D3R cells, DiscoveRx beta-arrestin luminescence, antagonist mode; active compounds read low | D(3) dopamine receptor (Homo sapiens), P35462 | hit rate 2.5% among 360,000 | max response, negative = inhibition, %; in the data active = max response below about -50%; inconclusive = no clear call, values can overlap the other calls; note: % is set by controls: 0 for no effect and ±100 for the full control effect
Target sequence (P35462 whole entry, looked up): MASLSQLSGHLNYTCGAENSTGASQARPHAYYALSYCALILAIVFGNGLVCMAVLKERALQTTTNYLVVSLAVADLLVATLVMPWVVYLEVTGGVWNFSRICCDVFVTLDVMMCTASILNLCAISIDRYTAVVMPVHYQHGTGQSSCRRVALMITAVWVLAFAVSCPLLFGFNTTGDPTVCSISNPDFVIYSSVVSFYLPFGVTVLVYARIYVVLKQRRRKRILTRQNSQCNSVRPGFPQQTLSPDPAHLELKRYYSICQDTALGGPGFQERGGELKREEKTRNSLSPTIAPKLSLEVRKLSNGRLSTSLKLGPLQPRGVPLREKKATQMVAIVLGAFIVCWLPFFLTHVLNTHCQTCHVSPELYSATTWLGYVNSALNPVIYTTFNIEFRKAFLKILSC
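Cells plated overnight at 1500 cells/well, then exposed to library compounds with dopamine controls for 90 minutes at 37 degrees C. DiscoveRx reagent added for 30–60 minutes at room temperature; luminescence read, quantitative HTS format.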
D3 ag: qHTS of D3 Dopamine Receptor Agonist: qHTS. D3R DiscoveRx beta-arrestin cells, luminescence, 90 min. AID 652048, 2013. max activation, %. hit rate 0.58% among 410,000; in the data active = max activation above about 30%; note: 0% is about no effect
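Agonist mode: compounds and dopamine controls were applied to plated cells for 90 min at 37 degrees C after an overnight attachment at 1500 cells/well. Luminescent read-out followed 30 - 60 minutes at room temperature with DiscoveRx detection reagent.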
B2AR arrestin: qHTS assay of beta-arrestin-biased ligands of beta2-adrenergic receptor. Beta-2 adrenergic receptor (Homo sapiens), P07550. beta-arrestin recruitment to beta2AR, cell-based reporter. Potency, µM (doses to about 46.1 µM), for inactives: at the highest dose activation, most hits filed as activators. hit rate 0.02% among 330,000. AID 492947, 2010;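 note: potency is the fitted concentration of half-maximal effect; 0% = DMSO controls and full agonism = EC100 isoproterenol or metaproterenol; nearly all actives have a fitted effect of over 65% in size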
The depositor's hits bear a star; ? = inconclusive; / = not tested or not shown; ! = repeats disagree; [ ] = another dose, or the depositor's remark. Unless noted, calls come from the whole dose curve; as a rule, active = well fitted curve in the direction sought with a large enough effect; inconclusive = small, poorly fitted or top-dose-only effect, or another doubt; inactive = no such curve, though single readings can be large; an effect the other way counts as inactive or inconclusive.

SMILES | a7 integrin act | IDH1 R132H inh | DRD3 antagonist | D3 ag | B2AR arrestin
Cc1ccc(NC(=O)/C(C#N)=C/c2cc(C)n(-c3ccc(F)cc3)c2C)cc1C | / | 4% | / | 6 | /
CCOc1ccc(NC(=O)CSC(N)=O)cc1 | -18% | -1% | -72* | -5 | -1%
CCOc1cc(-c2ccc(OC(=O)c3ccc(OC)cc3)c(OC)c2)cc(=O)c2c(C)oc(C)c12 | / | 15% | / | -8 | /
O=C(OCc1nc2ccccc2[n+]([O-])c1C(=O)c1ccccc1)c1cccnc1 | -15% | 4% | -55* | 2 | 11%
C/C=C\C=C/C(=O)Nc1cccc(C2=NOC3(C2)C[C@@H](C(N)=O)N(C(=O)CCCCC)C3)c1 (some centres not stated) | -13% | -3% | 46 | 11 | -1%
Cc1cc(-c2csc(N)n2)c(C)n1CCc1ccccc1 | -19% | 0% | -19 | 32* | -1%
Cc1ccc(S(=O)(=O)NCCCN2CCCC2)cc1 | 9% | -3% | -53* | -17 | 0%
COCCn1nnnc1SCC(=O)c1ccc(F)cc1 | 0% | 2% | -67* | -3 | 0%
CN1C[C@H](C(=O)N[C@]2(C)O[C@@]3(O)[C@@H]4CCCN4C(=O)[C@H](Cc4ccccc4)N3C2=O)CC2c3cccc4[nH]cc(c34)C[C@H]21 (some centres not stated) | / | 3% | -65* | -39 | /
Cn1c(SCC(=O)N/N=C/C=C/c2ccccc2[N+](=O)[O-])nc2ccccc21 | -40% | 3% | 1 | -2 | 0%
O=C(c1ccc(S(=O)(=O)Nc2ccccc2)cc1)N1CCCCCCC1 | 0% | -25% | -10 | 5 | 0%
Cc1[nH]c2ccccc2c1C(C#N)(C#N)C1C(=O)c2ccccc2C1=O | 0% | 37% | -89* | -20 | 0%
Cc1c(/C=N/NC(=O)c2ccccc2O)c2ccccn2c1C(=O)c1ccc(F)cc1 | 1% | 2% | 13 | 31* | -1%
CC12CCC(C(=O)N(CSC(=S)N/N=C\c3ccccc3Cl)C1=O)C2(C)C (configuration not stated) | 14% | -4% | -8 | 2 | 0%
Cc1nc2ccccc2c2oc(C(=O)NCCCN3CCCC(C)C3)cc12 (configuration not stated) | -46% | 3% | -77* | -17 | 0%
COc1ccc2sc(-c3ccc(N(C)C)cc3)c(C#CC(C)(C)O)c2c1 | -17% | -12% | 23 | 20 | -1%
COc1cc(C2NC(=O)C(C#N)=C(S)N2c2ccccc2)ccc1OC(C)C (configuration not stated) | -35% | -7% | -67* | 0 | 0%
O=[N+]([O-])c1cccc(Cl)c1NCCNS(=O)(=O)c1ccccc1 | -1% | -3% | -56* | 3 | 0%
COc1ccc(NC(=O)CSc2nnc(Cc3cccn3C)n2-c2ccc(C)cc2)cc1OC | -23% | -8% | 106 | 30* | 0%
CC(C)=CCc1c2c(c3occ(-c4ccc(O)cc4)c(=O)c3c1O)C=CC(C)(C)O2 | -51% | -4% | 36 | 69* | -1%
COc1ccc(CNC2CCCc3ccccc32)cc1OC (configuration not stated) | ? | 6% | 4 | -24 | 3%
CCCN(CCC)C(=O)C(CCC(=O)OCCCN1CCN(CCOC(=O)Cc2c(C)n(C(=O)c3ccc(Cl)cc3)c3ccc(OC)cc23)CC1)NC(=O)c1ccccc1 (configuration not stated) | / | / | / | -30 | /
O=C(COc1ccc2c3c(c(=O)oc2c1)CCC3)N[C@@H](Cc1ccccc1)C(=O)O | 1% | 20% | 12 | 33* | 0%
N=c1n(CCN2CCCCC2)c2ccccc2n1CC(=O)c1cccs1 | -72% | 1% | -63* | -38 | -1%
COc1ccccc1N1CCN(C(=O)c2ccc3c(c2)N(Cc2cc(C)ccc2C)C(=O)c2ccccc2S3(=O)=O)CC1 | / | / | / | 4 | /
SMILES | a7 integrin act | IDH1 R132H inh | DRD3 antagonist | D3 ag | B2AR arrestin
COc1ccc(-n2ncc(C(C)NS(=O)(=O)c3ccc(C(C)=O)cc3)c2C)cc1 (configuration not stated) | 14% | 6% | 1 | -2 | -1%
Cc1cccc(N2N=C(C(=O)N3Cc4ccccc4CC3C(N)=O)CCC2=O)c1 (configuration not stated) | 21% | 16% | 14 | 1 | -1%
O=C(NCCN1CCCCC1)c1ccc(Cn2c(SCc3ccc(F)cc3)nc3cccnc32)cc1 | / | 5% | / | -9 | /
Cc1cccc(N2CCN(CC(O)COCc3cccs3)CC2)c1C (configuration not stated) | 5% | -5% | -6 | 58* | -2%
c1ccc(OCCN2CCN(C(c3ccccc3)c3ccccc3)CC2)cc1 | -44% | 2% | -89* | -14 | 0%
COc1cc(-c2noc(-c3ccc(NC4CCCC4)c([N+](=O)[O-])c3)n2)cc(OC)c1OC | / | 15% | / | 4 | /
CCCCn1c(-c2sccc2C)n[nH]c1=S | -27% | -2% | -14 | 2 | ?
O=C(CN1C(=O)COc2ccc(S(=O)(=O)N3CCCCC3)cc21)NCCc1ccc(Cl)cc1 | / | 0% | / | -16 | /
COc1cc2oc(=O)cc(CN3CCN(c4ccccc4OC)CC3)c2cc1Cl | / | / | -50* | -1 | /
C=CC[N+]1([C@H]2C[C@H]3[C@@H]4CC[C@H]5C[C@H](OC(C)=O)[C@@H](N6CCCCC6)C[C@]5(C)[C@H]4CC[C@]3(C)[C@H]2OC(=O)CC)CCCCC1 | / | / | / | -13 | /
O=C(NCc1ccc(Cl)cc1)C1CCCN(c2ncnc3onc(-c4ccc(F)cc4)c23)C1 (configuration not stated) | / | -15% | / | 3 | /
COc1ccc(OC)c(-c2cc(C3CCN(C(=O)OC(C)(C)C)CC3)[nH]n2)c1 | -8% | -14% | 14 | 46* | 0%
CCCCN(CC)CCNC(=S)Nc1ccc2nc(N3CCN(C)CC3)cc(C)c2c1 | -70% | 0% | ? | -31 | ?
COc1ccccc1C1CCN(Cc2cccc(C(=O)N3CCC(O)CC3)c2)CC1 | -23% | -7% | -110* | -3 | 0%
COc1ccccc1Cc1c(-c2ccc(OC)c(OC)c2)nc2ccc(C)cn12 | / | / | 48 | 7 | /
Cc1ccc(S(=O)(=O)N2CCCc3cc(NC(=O)c4ccc(Cl)cc4)ccc32)cc1 | / | 3% | / | 4 | /
COc1ccccc1N1CCN(Cc2ccc(OC)c(OC)c2OC)CC1 | -15% | -3% | -51* | -9 | -1%
COc1ccc(-c2[nH][nH]c(=O)c2NC(=O)c2ccc(C)cc2)cc1 | / | / | -85* | -11 | /
CSCC(C)N1CCC(CO)(CCc2ccccc2)CC1 (configuration not stated) | -38% | 0% | 44 | -5 | 0%
O=C(N/N=C/c1ccc(OCc2ccccc2)cc1)c1cc[n+](Cc2ccccc2)cc1 | -15% | 3% | -59* | -3 | 0%
